Test results: PubChem BioAssay (Tox21)
“And” between values parts separate entries of the source, which are not always exact repeats. Identical values can stand only once. Records with an inconclusive call do not appear. A structure can be active in one record and inactive in another. The source made the active and inactive calls. Unless noted, the call rests on the fitted dose curve.

Tests used:
[1] = Nuclear factor erythroid 2-related factor 2/antioxidant responsive element (Nrf2/ARE) small molecule agonists: qHTS cell viability counter screen in human keratinocytes (AID 1919968; active means well fitted curve in the direction sought with a large enough effect in the repeat runs; an effect the other way counts as inactive or inconclusive; further: nearly all actives have a fitted effect of over 55% in size; further: potency means the concentration at half of the fitted maximal effect)
Method in brief: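 Measured as CellTiter-Fluor fluorescence, this readout tracks cytotoxicity in the same wells as the ARE-luciferase screen. HaCaT reporter cells (1,500/well) received compounds after a 5 h pre-incubation and were exposed for 23 h.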

[2] = Nuclear factor erythroid 2-related factor 2/antioxidant responsive element (Nrf2/ARE) small molecule agonists: luciferase reporter gene qHTS assay in human keratinocytes (AID 1919969); further: nearly all actives have a fitted effect of over 35% in size; further: potency means the concentration at half of the fitted maximal effect
[3] = target: Gonadotropin-releasing hormone receptor (Homo sapiens) (UniProt P30968); assay: Human gonadotropin-releasing hormone receptor (GnRHR) small molecule agonists, calcium flux assay in GnRHR-HEK293 cells (AID 1920063); further: nearly all actives have a fitted effect of over 35% in size; further: potency means the concentration at half of the fitted maximal effect
Method in brief: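 Fluorescence kinetics (480 nm excitation, 540 nm emission; 3 min, 1 s steps) report calcium mobilisation in human GnRHR-HEK293 cells in agonist mode. Dye incubation: 1 h, 37 C.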

[4] = target: KiSS-1 receptor (Homo sapiens) (UniProt Q969F8); assay: Human kisspeptin (KISS1R) small molecule agonists, calcium flux assay in KISS1R-HEK293 cells (AID 1920064; active means well fitted curve in the direction sought with a large enough effect in the repeat runs; an effect the other way counts as inactive or inconclusive; further: potency means the concentration at half of the fitted maximal effect)
Method in brief: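 Measures KISS1R agonism through calcium-sensitive dye fluorescence in stably transfected HEK293 cells, read for 3 min after pin-tool compound delivery; 15-point titrations in triplicate.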

[5] = G protein-coupled receptor (GPCR) small molecule agonists, calcium flux assay: HEK293 wild type cell line counter screen (AID 1920065); further: potency means the concentration at half of the fitted maximal effect
Method in brief: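 Readout: fluorescence at 480 nm excitation/540 nm emission, sampled at 1 s intervals for 3 min. Cells had been cultured 18 h, then dye-loaded 1 h at 37 C before compound or ATP addition.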

[6] = p53 small molecule agonists, cell-based qHTS assay with human liver microsomes: qHTS cell viability counter screen (AID 1963579); further: nearly all actives have a fitted effect of over 45% in size
Method in brief: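 Seed p53RE-bla cells at 4,000 per well; incubate 5 h at 37 C; add compound, human liver microsomes and NADPH; incubate 16 h at 37 C; add CellTiter-Glo; after 30 min at room temperature, read luminescence.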

[7] = p53 small molecule agonists, cell-based qHTS assay with rat liver microsomes: qHTS cell viability counter screen (AID 1963580); further: nearly all actives have a fitted effect of over 45% in size
Method in brief: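 HCT-116 p53RE-bla, 4,000 cells/well, 5 h pre-incubation; cpd + rat liver microsomes 0.5 mg/mL + NADPH 0.5 mg/mL (final); 16 h, 37 C; CellTiter-Glo, 30 min RT; luminescence.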

[8] = p53 small molecule agonists, cell-based qHTS assay: qHTS cell viability counter screen (AID 1963581); further: nearly all actives have a fitted effect of over 45% in size
Method in brief: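 In the same plates used for the p53 bla reporter, HCT-116 cells given compounds for 16 h at 37 C received CellTiter-Glo; luminescence was recorded 30 min later at room temperature.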

[9] = target: 5-hydroxytryptamine receptor 2A (Homo sapiens) (UniProt P28223); assay: 5-hydroxytryptamine receptor 2A (HTR2A) small molecule agonists, cell-based qHTS assay (AID 1963587); further: nearly all actives have a fitted effect of over 30% in size; further: potency means the concentration at half of the fitted maximal effect
Method in brief: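 Kinetic calcium-flux fluorescence (2 min, 1 sec intervals) after compound addition in agonist mode. HTR2A-CHO cells were cultured 18 h, then dye-loaded 1 h at 37 C.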

[10] = target: Muscarinic acetylcholine receptor M1 (Homo sapiens) (UniProt P11229); assay: Cholinergic receptor muscarinic 1 (CHRM1) small molecule antagonists, cell-based qHTS assay (AID 1963588); further: nearly all actives have a fitted effect of over 40% in size; further: potency means the concentration at half of the fitted maximal effect
Method in brief: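 CHRM1-CHO calcium-flux assay, antagonist mode. Cells were seeded 18 h, dye-loaded 1 h at 37 C and given compound for 5 min at RT, then acetylcholine was added at 50nM. FDSS fluorescence was read 3 min; 15 concentrations, three runs.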

[11] = target: Muscarinic acetylcholine receptor M1 (Homo sapiens) (UniProt P11229); assay: Cholinergic receptor muscarinic 1 (CHRM1) small molecule agonists, cell-based qHTS assay (AID 1963589); further: nearly all actives have a fitted effect of over 35% in size; further: potency means the concentration at half of the fitted maximal effect
Method in brief: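 Each compound was tested at 15 concentrations across three independent runs on dye-loaded CHO cells stably expressing human CHRM1, reading intracellular calcium fluorescence kinetically at 1 sec intervals.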

[12] = cAMP Responsive Elements (CRE) small molecule agonists, cell-based qHTS assay (AID 1963590)
Method in brief: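 Cell line: CRE-bla HEK 293T; medium DMEM/10% dialyzed FBS/0.1 mM NEAA/1 mM pyruvate/25 mM HEPES; 3 h compound exposure; beta-lactamase FRET readout after 2 h substrate loading at RT.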

[13] = cAMP Responsive Elements (CRE) small molecule antagonists, cell-based qHTS assay (AID 1963591; active means well fitted inhibition curve with a large enough effect in the signal ratio in the repeat runs, not every such curve was filed as active; the % refers to the signal ratio)
Method in brief: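 Inhibition of NKH477-driven (0.25 uM final) CRE-beta-lactamase signal in HEK293T cells, 3 h compound exposure at 37 °C, detected by FRET substrate fluorescence.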

[14] = target: Beta-2 adrenergic receptor (Homo sapiens) (UniProt P07550); assay: Adrenergic beta2 receptor (ADRB2) small molecule antagonists, cell-based qHTS assay (AID 1963592); further: nearly all actives have a fitted effect of over 50% in size; further: potency means the concentration at half of the fitted maximal effect
Method in brief: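 Cells (CHO, stable ADRB2 overexpression) incubated 18-20hr at 37C; compounds added from DMSO; agonist mix (1nM isoproterenol, 100uM IBMX, 25uM Ro-20-1724) added; 0.5hr RT; d2-cAMP and anti-cAMP-cryptate added; 1hr RT; 665/615 nm read.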

[15] = target: Beta-2 adrenergic receptor (Homo sapiens) (UniProt P07550); assay: Adrenergic beta2 receptor (ADRB2) small molecule agonists, cell-based qHTS assay (AID 1963593);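 further: CHO cells stably overexpressing human ADRB2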
Method in brief: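 CHO cells stably over-expressing ADRB2 were plated overnight at 37C, then dosed with compounds plus a stimulation mix containing 100uM IBMX and 25uM Ro-20-1724 for 0.5hr at room temperature. cAMP was measured by HTRF competition, 1hr.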

[16] = target: D(2) dopamine receptor (Homo sapiens) (UniProt P14416); assay: Dopamine D2 receptor (DRD2) small molecule agonists, cell-based qHTS assay (AID 1963594); further: nearly all actives have a fitted effect of over 35% in size; further: potency means the concentration at half of the fitted maximal effect
Method in brief: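 cAMP accumulation in DRD2-HEK293 cells measured by HTRF after 1 h detection; compounds added 10 min before NKH477 (200nM […]) forskolin-analogue stimulation, 30 min at room temperature, with Ro20-1724 present at 0.1 mM final.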

[17] = target: D(2) dopamine receptor (Homo sapiens) (UniProt P14416); assay: Dopamine D2 receptor (DRD2) small molecule antagonists, cell-based qHTS assay (AID 1963595; active means well fitted inhibition curve with a large enough effect in the signal ratio in the repeat runs, with a control signal flat; the % refers to the signal ratio)
Method in brief: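 DRD2-HEK293; 0.1 mM Ro20-1724; cpd 10 min RT; NKH477 200 nM + quinpirole 12 nM, 30 min RT; HTRF cAMP (cAMP-d2/anti-cAMP cryptate), 665/620 nm ratio after 1 h.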

[18] = target: 5-hydroxytryptamine receptor 2A (Homo sapiens) (UniProt P28223); assay: 5-hydroxytryptamine receptor 2A (HTR2A) small molecule antagonists, cell-based qHTS assay (AID 1963586); further: nearly all actives have a fitted effect of over 45% in size; further: potency means the concentration at half of the fitted maximal effect
Method in brief: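 Antagonist-mode intracellular calcium assay: DOI (4 nM) added after 5 min compound pre-incubation at room temperature to dye-loaded HTR2A-CHO cells. Fluorescence followed for 3 min, sampled every second.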

Measured: Potency

Chain of Beta-2 adrenergic receptor (Homo sapiens) (P07550 whole entry, looked up): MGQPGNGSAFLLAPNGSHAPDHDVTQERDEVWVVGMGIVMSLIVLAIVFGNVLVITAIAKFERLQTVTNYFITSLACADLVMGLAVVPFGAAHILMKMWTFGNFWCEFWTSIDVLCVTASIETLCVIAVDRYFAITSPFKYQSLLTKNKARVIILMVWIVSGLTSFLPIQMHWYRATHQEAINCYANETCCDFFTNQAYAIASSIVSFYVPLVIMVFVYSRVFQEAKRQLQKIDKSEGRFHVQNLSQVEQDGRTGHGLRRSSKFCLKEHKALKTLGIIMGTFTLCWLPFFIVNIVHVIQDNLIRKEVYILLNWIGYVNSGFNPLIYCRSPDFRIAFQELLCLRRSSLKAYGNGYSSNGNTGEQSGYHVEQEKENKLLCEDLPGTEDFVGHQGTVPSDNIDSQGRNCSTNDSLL
Chain of KiSS-1 receptor (Homo sapiens) (Q969F8 whole entry, looked up): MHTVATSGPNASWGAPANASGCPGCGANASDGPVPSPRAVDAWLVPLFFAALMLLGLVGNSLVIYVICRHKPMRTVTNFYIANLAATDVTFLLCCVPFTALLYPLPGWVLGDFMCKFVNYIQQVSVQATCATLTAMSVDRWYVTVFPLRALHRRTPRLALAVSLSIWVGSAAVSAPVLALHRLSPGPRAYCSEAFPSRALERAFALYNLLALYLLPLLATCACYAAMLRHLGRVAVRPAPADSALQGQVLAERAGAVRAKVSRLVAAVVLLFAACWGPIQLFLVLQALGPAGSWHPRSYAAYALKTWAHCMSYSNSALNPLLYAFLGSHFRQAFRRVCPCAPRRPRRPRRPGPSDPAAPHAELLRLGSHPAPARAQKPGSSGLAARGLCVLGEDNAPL
Chain of Muscarinic acetylcholine receptor M1 (Homo sapiens) (P11229 whole entry, looked up): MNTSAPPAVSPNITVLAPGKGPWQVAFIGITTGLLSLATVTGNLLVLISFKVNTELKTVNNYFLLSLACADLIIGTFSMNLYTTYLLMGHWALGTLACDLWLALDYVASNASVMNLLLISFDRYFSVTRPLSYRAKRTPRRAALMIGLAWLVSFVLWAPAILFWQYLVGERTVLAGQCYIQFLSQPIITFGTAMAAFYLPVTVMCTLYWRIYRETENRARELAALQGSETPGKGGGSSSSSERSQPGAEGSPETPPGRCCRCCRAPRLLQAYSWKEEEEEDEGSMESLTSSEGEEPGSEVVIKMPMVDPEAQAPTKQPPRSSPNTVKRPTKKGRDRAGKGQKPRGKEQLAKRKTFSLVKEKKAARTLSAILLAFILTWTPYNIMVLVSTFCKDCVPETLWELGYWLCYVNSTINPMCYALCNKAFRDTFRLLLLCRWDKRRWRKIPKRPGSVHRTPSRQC
Chain of 5-hydroxytryptamine receptor 2A (Homo sapiens) (P28223 whole entry, looked up): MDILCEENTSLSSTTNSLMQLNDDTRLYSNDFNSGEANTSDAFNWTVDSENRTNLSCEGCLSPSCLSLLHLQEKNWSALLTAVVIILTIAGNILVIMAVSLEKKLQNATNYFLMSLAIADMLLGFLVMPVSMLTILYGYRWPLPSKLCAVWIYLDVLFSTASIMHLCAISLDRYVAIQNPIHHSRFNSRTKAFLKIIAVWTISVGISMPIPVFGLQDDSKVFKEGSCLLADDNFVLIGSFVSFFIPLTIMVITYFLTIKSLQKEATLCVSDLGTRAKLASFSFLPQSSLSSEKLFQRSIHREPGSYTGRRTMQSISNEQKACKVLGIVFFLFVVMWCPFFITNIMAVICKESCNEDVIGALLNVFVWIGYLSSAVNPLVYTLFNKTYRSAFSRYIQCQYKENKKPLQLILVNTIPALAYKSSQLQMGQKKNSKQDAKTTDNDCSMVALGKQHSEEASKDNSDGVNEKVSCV
Chain of Gonadotropin-releasing hormone receptor (Homo sapiens) (P30968 whole entry, looked up): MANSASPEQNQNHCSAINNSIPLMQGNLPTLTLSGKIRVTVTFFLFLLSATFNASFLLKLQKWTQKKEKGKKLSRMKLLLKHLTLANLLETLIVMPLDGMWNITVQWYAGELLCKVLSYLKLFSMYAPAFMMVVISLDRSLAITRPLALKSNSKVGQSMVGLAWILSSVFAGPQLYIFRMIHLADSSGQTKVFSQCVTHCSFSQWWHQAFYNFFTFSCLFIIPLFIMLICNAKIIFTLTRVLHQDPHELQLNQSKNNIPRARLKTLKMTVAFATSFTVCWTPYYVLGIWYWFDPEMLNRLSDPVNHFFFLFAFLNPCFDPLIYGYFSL
Chain of D(2) dopamine receptor (Homo sapiens) (P14416 whole entry, looked up): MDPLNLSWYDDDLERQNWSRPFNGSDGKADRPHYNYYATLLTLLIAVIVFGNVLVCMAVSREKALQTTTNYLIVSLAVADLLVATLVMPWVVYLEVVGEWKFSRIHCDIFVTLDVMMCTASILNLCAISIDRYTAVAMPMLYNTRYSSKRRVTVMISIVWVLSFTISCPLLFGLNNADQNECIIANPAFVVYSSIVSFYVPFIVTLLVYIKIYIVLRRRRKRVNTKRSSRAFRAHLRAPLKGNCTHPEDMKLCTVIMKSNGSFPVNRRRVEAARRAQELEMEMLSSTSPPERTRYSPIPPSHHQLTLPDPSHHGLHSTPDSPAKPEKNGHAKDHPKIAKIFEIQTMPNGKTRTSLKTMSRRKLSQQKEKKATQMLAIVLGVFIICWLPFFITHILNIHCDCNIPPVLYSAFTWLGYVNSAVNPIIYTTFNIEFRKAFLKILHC

S=C(NC1CCCCC1)NC1CCCCC1
active: [1] 26.8 µM and 24.3 µM | [2] 15.1 µM
not listed: [18]
inactive: all other assays above

CCCCCCCCCCCCOCC1CO1 (stereo not given)
active: [2] 46.3 µM
not listed: [12] | [15]
inactive: all other assays above

O=[N+]([O-])c1ccc(/C=C/c2ccc([N+](=O)[O-])cc2S(=O)(=O)O)c(S(=O)(=O)O)c1
not listed: [15]
inactive: all other assays above

O=C1OC2(c3ccccc31)c1cc(Br)c(O)c(Br)c1Oc1c2cc(Br)c(O)c1Br
active: [3] 31.4 µM and 14.2 µM and 15.1 µM | [4] 39.5 µM and 44.9 µM and 23.9 µM | [5] 35.2 µM and 35.7 µM and 16.9 µM | [9] 22.2 µM and 1.59 µM and 19 µM | [11] 19.8 µM and 22.5 µM and 21.3 µM | [14] 62 µM and 62.8 µM and 21.1 µM | [16] 62 µM and 60.5 µM and 29.8 µM
inactive: [1] | [2] | [6] | [7] | [8] | [10]

CS(=O)(=O)c1ccc(Cl)cc1
inactive: all assays above

C[n+]1ccn(CCO)c1
not listed: [15]
inactive: all other assays above

C=C(C)[C@H]1CC=C(C)C(=O)C1
not listed: [9] | [10] | [11] | [15]
inactive: all other assays above

CC(=O)OCC(=O)[C@@]1(O)CC[C@H]2[C@@H]3CCC4=CC(=O)C=C[C@]4(C)[C@H]3[C@@H](O)C[C@@]21C
not listed: [9] | [10] | [11] | [13]
inactive: all other assays above

Nc1cccc(N)n1
not listed: [14] | [15]
inactive: all other assays above

O=C(c1ccccc1)c1ccccc1O
not listed: [9] | [12] | [15]
inactive: all other assays above

NC[C@H](O)c1ccc(O)c(O)c1
active: [3] 19 µM
not listed: [12] | [14] | [15] | [16] | [17]
inactive: all other assays above

CN(C)c1cccc(O)c1
43.9 µM (active) and inactive: [2]
not listed: [9]
inactive: all other assays above

OC[C@H]1O[C@@H]2O[C@H]3[C@H](O)[C@@H](O)[C@@H](O[C@H]4[C@H](O)[C@@H](O)[C@@H](O[C@H]5[C@H](O)[C@@H](O)[C@@H](O[C@H]6[C@H](O)[C@@H](O)[C@@H](O[C@H]7[C@H](O)[C@@H](O)[C@@H](O[C@H]8[C@H](O)[C@@H](O)[C@@H](O[C@H]1[C@H](O)[C@H]2O)O[C@@H]8CO)O[C@@H]7CO)O[C@@H]6CO)O[C@@H]5CO)O[C@@H]4CO)O[C@@H]3CO
not listed: [9] | [10] | [11] | [18]
inactive: all other assays above

C=C1C[C@]23C[C@@]1(O)CC[C@H]2[C@@]12C=C[C@H](O)[C@@](C)(C(=O)O1)[C@H]2[C@@H]3C(=O)O
not listed: [15] | [18]
inactive: all other assays above

O=C(COc1ccc(Cl)cc1)N1CCN(Cc2ccc3c(c2)OCO3)CC1
29.8 µM (active) and inactive: [18]
37.5 µM (active) and inactive: [10]
not listed: [9] | [15]
inactive: all other assays above

N[C@@H](Cc1c[nH]c2ccc(O)cc12)C(=O)O
active: [18] 364 nM and 6.5 µM | [9] 599 nM and 8.49 µM
not listed: [15]
inactive: all other assays above
